TRHR agonist-1: agonists of human TRH receptor | TRHR cells, calcium flux fluo-8, FDSS agonist mode | activation, % at 2 µM | 360,000 tested, 0.18% active | AID 493084 | P34981; in the data active = activation above about 30%
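In this calcium-flux screen, cells bearing human TRHR are dye-loaded with fluo-8, baselined for 10 cycles, then exposed to library compounds; positive kinetic calcium responses during the agonist phase mark hits, with TRH as control.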
D1 antag: blocks dopamine activation of the human D1 receptor; P21728; HEK293 TREx D1 cells, calcium flux, dopamine EC80; hits give low values; activity change, negative = inhibition, % at 10 µM; 360,000 tested, 3.2% active; in the data active = activity change below about -30%
Target sequence (P21728 whole entry, looked up): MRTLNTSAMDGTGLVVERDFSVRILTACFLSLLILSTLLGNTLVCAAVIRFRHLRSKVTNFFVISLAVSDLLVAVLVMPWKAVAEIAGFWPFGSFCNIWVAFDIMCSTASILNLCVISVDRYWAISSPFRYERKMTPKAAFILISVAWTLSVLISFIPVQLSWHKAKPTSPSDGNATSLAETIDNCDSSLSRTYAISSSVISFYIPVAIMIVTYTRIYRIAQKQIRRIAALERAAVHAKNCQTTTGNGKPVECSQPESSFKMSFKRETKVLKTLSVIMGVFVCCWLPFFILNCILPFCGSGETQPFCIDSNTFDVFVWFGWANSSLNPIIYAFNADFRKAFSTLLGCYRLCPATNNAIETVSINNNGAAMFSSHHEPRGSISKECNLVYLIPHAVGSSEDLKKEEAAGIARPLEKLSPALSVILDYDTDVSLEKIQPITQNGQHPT
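Tetracycline-induced HEK293 T-REx cells with force-coupled D1 receptor were loaded with a no-wash calcium dye. Compound was added after a 10 s baseline and read kinetically for 180 s; EC80 dopamine was then added and calcium flux followed another 180 s.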
D1 agonist: human D1 receptor agonism; 360,000 tested, 1% active; activation, % at 2 µM; P21728; HEK293 T-REx D1 cells, calcium flux, agonist mode; in the data active = activation above about 30%
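Agonism was scored from calcium flux recorded over 180 s (1 read/s) after pintool compound addition, following a 10-cycle baseline. Cells were inducible force-coupled HEK293 TREx D1, plated overnight at 30 C and loaded with no-wash calcium dye.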
TRHR enhancer-1: allosteric enhancers of human TRH receptor; TRHR cells, fluo-8 calcium fluorescence, EC20 TRH enhancement; enhancement, % at 2 µM; 360,000 tested, 0.66% active; in the data active = enhancement above about 30%
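TRHR-expressing cells loaded with fluo-8 calcium dye were read kinetically (ex 480/em 530) during compound addition, then stimulated with an EC20 of TRH (10 nM final). Enhancement of the Gq-mediated intracellular calcium response was scored.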
D1 potentiator: potentiators of human D1 dopamine receptor; HEK293 TREx D1 cells, calcium flux, dopamine EC20 potentiation; potentiation, % at 10 µM; 360,000 tested, 0.036% active; AID 504651; in the data active = potentiation above about 30%
TRHR enhancer-2: human TRH receptor allosteric enhancement confirmation | TRH receptor cell assay, enhancer confirmation qHTS | AID 493076 | 970 tested, under 10 active | activity change, negative = inhibition, % at 46.1 µM | shares compounds with TRHR enhancer-1;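 note: compound effect scored on response to added TRH at EC20 of 10 nM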
TRHR agonist-2: confirmation of human TRH receptor agonists; shares compounds with TRHR enhancer-1; TRHR-expressing cells, agonist activation read-out; Potency, µM (series often up to 46.1 µM), hits mostly activators; 970 tested, 8% active; AID 493078; note: nearly all actives have a fitted effect of over 75% in size
Large screens that a line does not name were inactive (follow-up assays come after a bar, where shown). In the library only some 4.7% were active in any assay of this set; here they are far more common. Unless noted, calls come from the whole dose curve; as a rule, active = well fitted curve in the direction sought with a large enough effect; inconclusive = small, poorly fitted or top-dose-only effect, or another doubt; inactive = no such curve, though single readings can be large; an effect the other way counts as inactive or inconclusive.

c1ccc(Oc2ccc(-c3ccnc4ncnn34)cc2)cc1	TRHR enhancer-1 48 | TRHR enhancer-2 inactive | TRHR agonist-2 inactive
CCS(=O)(=O)c1nc(S(=O)(=O)c2ccc(C)cc2)c(NCCN2CCOCC2)s1	none
O=[N+]([O-])c1ccc(N2N=C(c3ccco3)CC2c2ccccc2)cc1 (stereo not drawn)	D1 agonist 49.9 | TRHR enhancer-2 inactive | TRHR agonist-2 inconclusive
CCc1ccc(NC(=O)c2sc3nc(C)c(Cl)c(C)c3c2N)cc1	none
O=C(COC(=O)c1cccnc1Cl)Nc1cccc(S(=O)(=O)N2CCCCC2)c1	TRHR enhancer-1 54 | TRHR enhancer-2 inactive | TRHR agonist-2 inactive
CCN(CC)C(=O)c1sc2nc(-c3cccs3)cc(-c3ccc(Cl)cc3)c2c1N	D1 agonist 54.5 | TRHR enhancer-2 inactive | TRHR agonist-2 18.4µM
CC(C)(C)OC(=O)NCc1nnc(-c2cc3ccccc3[nH]2)s1	none
CCCCC1OC2(C)OC(=N)C1(C#N)C(C#N)(C#N)C2c1ccccc1 (stereo not drawn)	none
CSc1ncc(Cl)c(C(=O)Nc2nnc(SC)s2)n1	none
c1ccc(-c2cn3nc(-c4ccccc4)c(-c4ccccc4)nc3n2)cc1	TRHR agonist-1 50, D1 agonist 73 | TRHR enhancer-2 inactive | TRHR agonist-2 21µM
O=C(CSc1nnc(-c2ccc(Cl)cc2)n1-c1ccc(Cl)cc1)N/N=C/c1ccco1	TRHR enhancer-1 48 | TRHR enhancer-2 inactive | TRHR agonist-2 inactive
CN1CC(=O)N/C1=N\C(=O)Nc1ccc(O)cc1	TRHR enhancer-1 54 | TRHR enhancer-2 inactive | TRHR agonist-2 inactive
Cc1ccc(OCC(=O)c2cc(C)n(C)c2C)c([N+](=O)[O-])n1	TRHR enhancer-1 44.3 | TRHR enhancer-2 inactive | TRHR agonist-2 inactive
COc1ccc(/C(C)=N/NC(=O)CNC(=O)c2ccco2)cc1	TRHR enhancer-1 46 | TRHR enhancer-2 inactive | TRHR agonist-2 inactive
O=C(O)c1cccc(-c2ccc(/C=c3/sc4nc5ccccc5n4c3=O)o2)c1	D1 agonist 39.4 | TRHR enhancer-2 inactive | TRHR agonist-2 inconclusive
O=C(Nc1ncccc1O)c1c(O)c2ccccc2[nH]c1=O	none | TRHR enhancer-2 inactive | TRHR agonist-2 inactive
Nn1c(SCC(=O)N2CCOCC2)nnc1-c1cccnc1	none
O=C(CSC(=S)N1CCCCC1)N1N=CCC1c1ccccc1 (stereo not drawn)	TRHR enhancer-1 53 (no result: D1 antag) | TRHR enhancer-2 inactive | TRHR agonist-2 inactive
O=C(Cn1cncn1)c1ccccc1Br	TRHR enhancer-1 43.7 | TRHR enhancer-2 inactive | TRHR agonist-2 inactive
Cc1ccc(C(=O)Nc2cnc3ccccc3c2)cc1	none
S=C(NC1CCCCC1)N1CCN(c2ccccn2)CC1	TRHR enhancer-1 43.5 | TRHR enhancer-2 inactive | TRHR agonist-2 inactive
CC(=O)N1c2ccccc2CC1C(=O)N1CCN(c2cccc(Cl)c2)CC1 (stereo not drawn)	none
COc1ccccc1N/C=C/c1onc(C)c1[N+](=O)[O-]	TRHR agonist-1 47, D1 agonist 140 | TRHR enhancer-2 inactive | TRHR agonist-2 inconclusive
CCc1ccc(S(=O)(=O)Nc2c(C)nc3nc[nH]n3c2=O)cc1	none
COc1ccc(NC(=O)CN(C)C(=O)c2ccc(S(=O)(=O)Nc3ccccc3F)cc2)cc1	none
O=C(CCc1ccccc1)Nc1cccc([N+](=O)[O-])c1	none
Cn1cc(S(=O)(=O)N2CCN(c3ccccc3F)CC2)c(=O)n(C)c1=O	none
CCOC(=O)N1CCC(Nc2c(NCCCN(CC)Cc3ccccc3)c(=O)c2=O)CC1	none (no result: D1 potentiator)
Cc1ccc(C)c(NC(=O)CN(C)S(=O)(=O)c2ccc3c(c2)CCC(=O)N3)c1	none
S=c1nc(-c2sccc2OCc2ccc(Cl)cc2Cl)[nH][nH]1	TRHR enhancer-1 50.5 | TRHR enhancer-2 inconclusive | TRHR agonist-2 inactive
